Molecules are shown by their SMILES. Results filed as inconclusive are left out. The source made the active and inactive calls. Unless noted, calls follow the shape of the dose curve; as a rule, active = well fitted curve in the direction sought with a large enough effect in the repeat runs; inconclusive = weak or mixed curves; inactive = no such curve, though single readings can be large; an effect the other way counts as inactive or inconclusive.

The nature of test [1]: qHTS assay to test for compound auto fluorescence at 535 nm (green) in HEK293 cells (AID 720680). On the technique in general: Quantitative high-throughput screening tests each substance at several concentrations.
A short description of test [2]: qHTS assay to test for compound auto fluorescence at 460 nm (blue) in HEK293 cell free culture (AID 720681). The gist of the method: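 Test compounds were pinned into cell-free culture medium (DMEM with 10% FBS) and fluorescence was read directly at Ex/Em 405/460 nm. Signals were expressed as fluorescence equivalents of triamterene, with DMSO vehicle as control.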

A short description of test [3]: qHTS assay to test for compound auto fluorescence at 590 nm (red) in HEK293 cell free culture (AID 720683). The gist of the method: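 Tox21 10K library compounds were pinned into cell-free DMEM with 10% FBS and fluorescence was read at excitation 540 nm. Activity is expressed as Rose Bengal sodium equivalency.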
Test [4] is described as follows: qHTS assay to test for compound auto fluorescence at 590 nm (red) in HepG2 cell free culture (AID 720684). The gist of the method: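 Ex 540 / Em 590 nm read of compound in cell-free MEM (10% FBS). Rose Bengal sodium reference.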
The nature of test [5]: qHTS assay to test for compound auto fluorescence at 460 nm (blue) in HepG2 cell free culture (AID 720685). The gist of the method: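 Cell-free plates of MEM plus 10% FBS received 23 nL compound or DMSO vehicle; blue-channel (405/460 nm) intensity scored against triamterene as reference fluorophore.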
A short description of test [6]: qHTS assay to test for compound auto fluorescence at 535 nm (green) in HepG2 cell free culture (AID 720686).
Test [7] addresses Glucocorticoid receptor (Homo sapiens) (UniProt P04150). Briefly: qHTS assay to identify small molecule agonists of the glucocorticoid receptor (GR) signaling pathway (AID 720691; active = well fitted activation curve with a large enough effect in the signal ratio in the repeat runs, not every such curve was filed as active; the % refers to the signal ratio). The gist of the method: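 Steps: seed GR-bla HeLa cells, incubate 4 h at 37 C/5% CO2; pin-transfer DMSO-dissolved compounds; incubate 18 h at 37 C; add LiveBLAzer B/G FRET substrate; after 2 h at room temperature, measure fluorescence.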

Test [8] in a line: qHTS assay to identify small molecule antagonists of the glucocorticoid receptor (GR) signaling pathway - cell viability counter screen (AID 720693). Also: nearly all actives have a fitted effect of over 55% in size.
Test [9] in a line: qHTS assay for identifying genotoxic compounds that show differential cytotoxicity against isogenic chicken DT40 cell lines with known DNA damage response pathways - Rev3 mutant cell line (AID 743014). Also: nearly all actives have a fitted effect of over 55% in size. Also: potency is read from the fitted curve at half-maximal effect.
Test [10] is described as follows: qHTS assay to identify small molecule antagonists of the androgen receptor (AR) signaling pathway - cell viability counter screen (AID 743033; also: nearly all actives have a fitted effect of over 45% in size).
Test [11] can be described thus: qHTS assay to identify small molecule antagonists of the androgen receptor (AR) signaling pathway using the MDA cell line - cell viability counter screen (AID 743041; also: nearly all actives have a fitted effect of over 45% in size). The gist of the method: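 In this qHTS counter assay, fluorescence intensity after CellTiter-Fluor addition indicated viability of MDA-kb2 AR-luc cells given compounds and R1881 for 16 h at 37C.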
Test [12] can be described thus: qHTS assay to test for compound auto fluorescence at 460 nm (blue) in HepG2 cells (AID 720687). The gist of the method:
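Cells (2,000/well in MEM with 10% FBS) attached overnight at 37 C, then were exposed to compound or DMSO for 1 hr at 37 C, 5% CO2. Fluorescence read at Ex/Em 405/460 nm, expressed as triamterene-equivalent signal.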

Test [13] concerns the target Glucocorticoid receptor (Homo sapiens) (UniProt P04150). The test can be described thus: qHTS assay to identify small molecule antagonists of the glucocorticoid receptor (GR) signaling pathway (AID 720692; active = well fitted inhibition curve with a large enough effect in the signal ratio in the repeat runs, not every such curve was filed as active; the % refers to the signal ratio). The gist of the method:
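Antagonism was scored as loss of dexamethasone-driven (5 nM final) reporter signal in HeLa cells bearing a glucocorticoid response element–beta-lactamase construct, after 18 h compound exposure at 37 C and 2 h FRET substrate loading.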

A short description of test [14]: qHTS assay for identifying genotoxic compounds that show differential cytotoxicity against isogenic chicken DT40 cell lines with known DNA damage response pathways - Rad54/Ku70 mutant cell line (AID 743015). Also: nearly all actives have a fitted effect of over 60% in size. Also: potency is read from the fitted curve at half-maximal effect.
In test [15] the target is Androgen receptor (Homo sapiens) (UniProt P10275). Briefly: qHTS assay to identify small molecule antagonists of the androgen receptor (AR) signaling pathway (AID 743035; active = well fitted inhibition curve with a large enough effect in the signal ratio in the repeat runs, not every such curve was filed as active; the % refers to the signal ratio). A digest of the protocol:
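Steps: seed AR-UAS-bla GripTite HEK293 cells, incubate 4 h at 37C; pin in test compound, then add agonist R1881; incubate 16 h at 37C; add LiveBLAzer B/G FRET substrate, 2 h at room temperature; read fluorescence.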

For test [16] the target is unchanged. The test can be described thus: qHTS assay to identify small molecule agonists of the androgen receptor (AR) signaling pathway (AID 743036; active = well fitted activation curve with a large enough effect in the signal ratio in the repeat runs, with a control signal flat, not every such curve was filed as active; the % refers to the signal ratio). A digest of the protocol:
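Reporter line: GeneBLAzer AR-UAS-bla-GripTite (HEK293). Steps: plate cells, 4 h rest, add compounds, 16 h at 37C, add LiveBLAzer B/G substrate, 2 h at RT, read fluorescence.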

For test [17] the target is unchanged. The test can be described thus: qHTS assay to identify small molecule agonists of the androgen receptor (AR) signaling pathway using the MDA cell line (AID 743040; also: nearly all actives have a fitted effect of over 20% in size). A digest of the protocol:
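Cell-based luciferase reporter: MDA-kb2, MMTV promoter (AR + GR response elements). 16 h compound exposure at 37C; ONE-Glo, 30 min RT, luminescence.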

For test [18] the target is unchanged. The test can be described thus: qHTS assay to identify small molecule antagonists of the androgen receptor (AR) signaling pathway using the MDA cell line (AID 743042; also: nearly all actives have a fitted effect of over 55% in size). The gist of the method:
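MDA-kb2 cells (human breast carcinoma, stably carrying an MMTV-luciferase reporter responsive to AR and GR) were plated at 3,000 cells/well and preincubated 5 hr at 37C, then given compound plus R1881 agonist for 16 h. ONE-Glo luminescence was read.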

Test [19] in a line: qHTS assay for identifying genotoxic compounds that show differential cytotoxicity against isogenic chicken DT40 cell lines with known DNA damage response pathways - wild type cell line (AID 743012). Also: nearly all actives have a fitted effect of over 60% in size. Also: potency is read from the fitted curve at half-maximal effect. A digest of the protocol: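 Cytotoxicity in repair-proficient parental chicken DT40 cells serves as the comparator for Rad54/Ku70- and Rev3-deficient lines. Cells were exposed to compounds for 40 h at 37 C/5% CO2, and ATP-based luminescence (CellTiter-Glo) measured viability.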

Test [20] is described as follows: qHTS assay to test for compound auto fluorescence at 535 nm (green) in HEK293 cell free culture (AID 720682). A digest of the protocol: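 Steps: dispense DMEM/10% FBS into empty wells; pin in compound or DMSO; measure fluorescence at 485/535 nm. Values are fluorescein equivalents.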
% is scaled to controls: 0 for no effect and ±100 for the full control effect.

Sequence of Androgen receptor (Homo sapiens) (P10275 whole entry, looked up): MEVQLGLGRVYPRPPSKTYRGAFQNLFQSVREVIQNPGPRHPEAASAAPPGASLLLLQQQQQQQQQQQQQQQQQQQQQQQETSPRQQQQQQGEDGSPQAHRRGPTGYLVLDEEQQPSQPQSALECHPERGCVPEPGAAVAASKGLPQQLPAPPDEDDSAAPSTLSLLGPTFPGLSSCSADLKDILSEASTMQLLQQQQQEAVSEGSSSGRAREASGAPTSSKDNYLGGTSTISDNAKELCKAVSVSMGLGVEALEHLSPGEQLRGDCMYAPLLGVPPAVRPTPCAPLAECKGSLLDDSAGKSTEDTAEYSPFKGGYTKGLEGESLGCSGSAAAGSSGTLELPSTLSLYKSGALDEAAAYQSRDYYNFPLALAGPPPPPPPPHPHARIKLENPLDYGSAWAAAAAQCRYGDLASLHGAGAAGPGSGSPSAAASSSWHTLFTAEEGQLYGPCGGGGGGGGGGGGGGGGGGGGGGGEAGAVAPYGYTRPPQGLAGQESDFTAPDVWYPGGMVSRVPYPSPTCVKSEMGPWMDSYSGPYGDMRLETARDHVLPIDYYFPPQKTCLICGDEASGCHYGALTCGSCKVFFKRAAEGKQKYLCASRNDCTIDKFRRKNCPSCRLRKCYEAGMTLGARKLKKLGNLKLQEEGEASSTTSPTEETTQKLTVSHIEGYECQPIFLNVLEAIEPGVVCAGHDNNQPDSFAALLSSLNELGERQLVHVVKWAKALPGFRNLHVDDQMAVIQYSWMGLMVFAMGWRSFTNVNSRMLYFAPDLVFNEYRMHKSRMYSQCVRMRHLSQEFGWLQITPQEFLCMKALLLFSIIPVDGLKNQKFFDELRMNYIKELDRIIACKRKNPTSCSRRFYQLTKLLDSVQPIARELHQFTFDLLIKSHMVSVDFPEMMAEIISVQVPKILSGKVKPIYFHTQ
Sequence of Glucocorticoid receptor (Homo sapiens) (P04150 whole entry, looked up): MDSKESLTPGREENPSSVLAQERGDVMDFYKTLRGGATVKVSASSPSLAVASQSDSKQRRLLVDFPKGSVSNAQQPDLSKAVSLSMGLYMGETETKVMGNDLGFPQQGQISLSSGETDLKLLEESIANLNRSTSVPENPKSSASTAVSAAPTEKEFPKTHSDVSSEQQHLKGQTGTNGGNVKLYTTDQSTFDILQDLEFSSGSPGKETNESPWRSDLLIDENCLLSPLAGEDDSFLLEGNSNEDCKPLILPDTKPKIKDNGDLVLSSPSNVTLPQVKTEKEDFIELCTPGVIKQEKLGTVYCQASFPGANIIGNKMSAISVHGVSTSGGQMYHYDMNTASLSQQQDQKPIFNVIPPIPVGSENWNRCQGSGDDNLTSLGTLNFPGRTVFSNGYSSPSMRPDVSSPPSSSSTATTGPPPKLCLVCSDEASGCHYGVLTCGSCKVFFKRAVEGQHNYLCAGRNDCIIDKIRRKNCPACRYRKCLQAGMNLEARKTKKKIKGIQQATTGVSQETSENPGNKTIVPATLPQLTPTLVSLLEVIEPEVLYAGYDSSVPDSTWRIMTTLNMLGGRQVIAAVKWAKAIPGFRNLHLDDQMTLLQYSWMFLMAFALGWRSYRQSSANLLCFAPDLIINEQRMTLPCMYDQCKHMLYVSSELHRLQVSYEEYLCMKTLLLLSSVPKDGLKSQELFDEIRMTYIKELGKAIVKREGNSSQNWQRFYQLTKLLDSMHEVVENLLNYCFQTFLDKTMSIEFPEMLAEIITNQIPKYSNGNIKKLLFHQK

As for `COc1ccc(-c2coc3cc(O)ccc3c2=O)cc1`, the Potency entry in [1], in test [2], in [3], in test [4], in test [5] and in [6] was “inactive” throughout. The Potency entry in test [7], in test [8], in test [10] and in test [11] was “inactive” each time. Besides, the Potency in [9] is 30.6 µM (active).

`CC(CO)Oc1ccccc1` (configuration not stated): the Potency entry in [1], in [2], in test [3], in test [4], in test [5] and in test [6] was “inactive” in each case. Also, the Potency result in test [12], in test [7], in [13], in [8], in test [9] and in test [14] was “inactive” throughout. The Potency result in [10], in test [15], in [16], in [11] and in test [18] was “inactive” in each case. In [17], the compound was classed as inactive.

Consider `Cc1nc2n(c(=O)c1CCN1CCC(c3noc4cc(F)ccc34)CC1)CCCC2`, for which the Potency entry in [1], in test [2], in test [4], in [5], in test [6] and in [12] was “inactive” each time. For the same compound, the Potency entry in [7], in test [13], in [8], in test [14], in [10] and in test [11] was “inactive” each time. Further, the Potency in test [19] was 9.44 µM (active).

With `COc1ccc(NC(=O)CC(C)=O)cc1`, the Potency result in test [1], in test [2], in [3], in test [4], in test [6] and in [12] was “inactive” throughout. Further, the Potency result in test [8], in test [9], in test [14], in [10] and in test [11] was “inactive” each time.

Consider `O=C(O)c1cc(O)c2ccccc2c1O`, for which the Potency result in [1], in test [2], in test [3], in [4], in test [5] and in [6] was “inactive” each time. Besides, the Potency result in [12], in [8] and in [10] was “inactive” in each case. The Potency in [19] was 6.11 µM (active); in [9] it was 5.45 µM (active); in test [14] it was 6.11 µM (active).

In the case of `CC(C)=CCC1=C(O)c2ccccc2C(=O)C1=O`, the Potency result in test [1], in [2], in test [3], in [4], in [5] and in test [6] was “inactive” throughout. For the same compound, the Potency entry in [12], in [7] and in test [18] was “inactive” throughout. Besides, the values for the Potency in test [9] and in [14] were 48.3 µM (active) and 60.8 µM (active), respectively. Moreover, the compound was classed as inactive in [17].

As to `COC(=O)Nc1nc2ccc(C(=O)c3ccccc3)cc2[nH]1`, the fluorescence, % of fluorescein in test [1] was -0.035% [at 18.6 µM] (inactive). For the same compound, the fluorescence, % of fluorescent control in test [2] was -0.0403% [at 18.6 µM] (inactive); in test [3], 0.0057% [at 18.6 µM] (inactive); in test [5], 0.0166% [at 18.6 µM] (inactive); in test [12], 0.116% [at 18.6 µM] (inactive). For the same compound, the fluorescence, % of Rose Bengal in test [4] is 0.103% [at 18.6 µM] (inactive). In addition, in [6], the fluorescence, % of fluorescein control is 0.0619% [at 18.6 µM] (inactive). Further, the Potency result in test [7], in test [10], in [11] and in test [18] was “inactive” each time. For the same compound, the Potency was 0.285 µM (active) in [19] and 0.32 µM (active) in test [9]. In addition, the outcome in [17] was inactive.

For the compound `C=CCn1c(=O)n(CC=C)c(=O)n(CC=C)c1=O`, the Potency result in test [1], in [2], in [3], in test [4], in test [5] and in test [6] was “inactive” in each case. For the same compound, the Potency result in [12], in [7], in test [8], in test [14] and in test [10] was “inactive” each time.

Take `CCCCCC/C=C\CCCCCCCC(=O)O`: the Potency entry in [1], in test [2], in [20], in test [4], in test [5] and in test [6] was “inactive” each time. For the same compound, the Potency entry in [12], in test [19], in test [10] and in test [11] was “inactive” each time.
